# According to PubChem BioAssay (NCI):
# Compounds without any hit were thinned out: in the full panel of roughly 83,000, 20% have a hit.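 Interpretation: 100, growth as untreated; towards 0, rising growth inhibition; 0, no net growth; 0 to -100, cell death. Compounds scoring below 10 were considered active.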 Values without a mark were called inactive. The source made the active and inactive calls.
# System: HOP-92 NSCLC
# Assay: NCI-60 one-dose screen, 48 h (100 = growth as untreated, 0 = no growth, -100 = all killed)
# Conditions: 10 µM unless noted
# Description: Growth inhibition of the HOP-92 human Non-Small Cell Lung tumor cell line is measured as a screen for anti-cancer activity. Cells are grown in 96 well plates and exposed to the test compound for 48 hours. Compounds are tested at a single concentration, which is 10^-5 M for most compounds. The reported endpoint is percent growth (GI% or GIPRCNT), where numbers from 0 - 100% represent growth inhibition, and numbers from -100% - 0 represent cell death. For example, a value of 40 represents 60% growth inhibition. A value of 0 means no net growth occurred over the course of the experiment. A value of -40 indicates 40% of cells at the beginning of the experiment died by the end of the experiment. A value of -100 means all cells are dead at the end of the experiment.
# NCI-60 Human Tumor Cell Lines Screen was performed using the standard one-dose NCI protocol, which is described in more detail at https://dtp.cancer.gov/discovery_development/nci-60/default.htm.
# Compounds with GIPRCNT values below 10 were considered active. Activity score was based on GIPRCNT using the following formula: […]
# Score is 0 for GIPRCNT values of 100 or above, 50 for GIPRCNT values of 0, and 100 for GIPRCNT values of -100.
row,Structure (SMILES),growth
1,COc1cnc2c(c1)C(=O)c1c-2n(CCCNCCO)c(=O)c2ccncc12,20.8%
2,CC1Cc2c(Cl)ncnc2N(C)c2ccc(F)cc21 (stereo not given),65.8%
3,C=C(CNCCc1ccc(O)cc1)[C@@H]1CC[C@]2(CO)CC[C@]3(C)[C@H](CC[C@@H]4[C@@]5(C)CCC(NCCO)C(C)(C)[C@@H]5CC[C@]43C)[C@@H]12 (stereo not given in full),-62.6% (active)
4,CCOC(=O)c1[nH]c(=O)c2c(C)nc(-c3ccccc3)cc2c1O,78.5%
5,COCCn1cc(-c2nc(-c3cc4cccnc4n3CCOC)cs2)c2cc(OC)ccc21,47.1%
6,Fc1cccc(CNc2c3ccccc3nc3ccccc23)c1F,2.67% (active)
7,O=C1c2cccnc2C(=O)c2c1c(C(=O)NCCn1ccnc1)c1ccccn21,56.3%
8,CN(C)CCCn1c2c(c3ncccc3c1=O)C(=O)c1ccccc1-2,70.9%
9,COc1ccc(-c2nc3c(c(-c4ccccc4)nn3-c3ccccc3)c(-c3ccc(N4CCOCC4)cc3)c2C#N)cc1,99.4%
10,Cc1cc2c(O)c(-c3cc(Cl)ccc3Cl)c3sc(=O)oc3c2cc1C,-15.5% (active)
11,N=C(N)c1ccc(-c2ccc(-c3ccc(Cl)cc3)s2)nc1,65.1%
12,O=C(O)/C(=C\c1ccc(Cl)cc1)c1ccc(Cl)cc1,67.7%
13,COc1ccc(-c2cn(-c3cc(OC)c(OC)c(OC)c3)c(=O)n2C(C)=O)cc1,94.2%
14,Nc1ncnc2c1N=C(c1ccc3c(c1)OCO3)CC(c1cccc(Nc3ccnc4cc(Cl)ccc34)c1)N2 (stereo not given),26.6%
15,COc1ccc(-c2nc(SCC(C)C)nc(N/N=C\c3ccc(F)cc3)c2C#N)cc1,89.9%
16,COC(=O)c1cc(-c2ccc(OC)cc2)[nH]c1N/N=C/c1c(Cl)cccc1Cl,47.4%
17,CCN(CC)c1nc(SCc2ccccc2Cl)ncc1C,56%
18,O=C(O)[C@@H]1c2ccccc2-c2ccccc2[C@H]1C(=O)O,61.5%
19,COc1ccc(-c2csc(N(C(=O)N3CCN(c4cc5c(cc4F)c(=O)c(C(=O)O)cn5C4CC4)CC3)c3ccccc3)n2)cc1,-18.1% (active)
20,O=C1N[C@@H]2NC(=[N+]3CCOCC3)N[C@@H]2N1,120%

row,Structure (SMILES),growth
1,CNC(=O)c1cc(Oc2ccc3c(c2)sc2nc(-c4cc(OC)c(OC)c(OC)c4)cn23)ccn1,15.8%
2,CN(C)c1ccc(/C=C/C(=O)c2ccc(-n3cc(CN4CCN(c5cc6c(cc5F)c(=O)c(C(=O)O)cn6C5CC5)CC4)nn3)cc2)cc1,50.3%
3,Cc1cnc(C(=O)NNc2nc3sc4c(c3c(=O)n2C)C(C)CCC4)cn1 (stereo not given),-9.03% (active)
4,CC(=O)OC[C@]12CCC(C)(C)C[C@H]1[C@@]1(O)[C@H](O)C[C@@H]3[C@@]4(C)CCCNC(C)(C)[C@@H]4CC[C@@]3(C)[C@]1(C)CC2,112%
5,O=C1C(Cl)=C(Oc2ccccc2)C(=O)c2ccccc21,72.6%
6,COc1ccc2[nH]cc(-c3nc(-c4c[nH]c5ccncc45)cs3)c2c1,62.5%
7,Cc1ccc(-c2nc(N3CCNCC3)c3oc(-c4ccccc4)nc3n2)cc1,-25.6% (active)
8,O=Cc1ccc([N+](=O)[O-])s1,103%
9,CC1=C(C(=O)OC(C)C)C(c2ccc3c(c2)OCO3)NC(=S)N1 (stereo not given),96.6%
10,C#CCOc1ccc2ncnc(Nc3cccc(NC(=O)C=C)c3)c2c1,66.1%
11,N#CC1=C(c2ccc(Cl)cc2)Nc2c(c(-c3ccc(Cl)cc3)nn2-c2ccccc2)C12C(=O)Nc1ccc(Cl)cc12 (stereo not given),-3.13% (active)
12,O=C(NNc1nccc(Nc2ccc(S(=O)(=O)Nc3ccncc3)cc2)n1)c1ccccc1,103%
13,COC(=O)/C(CCC=C(C)C)=C1\[C@@H](OC(C)=O)C[C@@]2(C)[C@H]1C[C@@H](O)[C@H]1[C@@]3(C)CC[C@H](NCCN)[C@@H](C)[C@@H]3CC[C@@]12C,53.1%
14,Cn1c(-c2ccc(Br)cc2)c(O)c(=O)c2c(F)cccc21,137%
15,CCOC(=O)c1cn2ncnc(Oc3ccc(NC(=O)NC4CCCCC4)c(Cl)c3)c2c1C,86.8%
16,CC1(C)CC[C@]2(C(=O)O)CC[C@]3(C)C(=CC[C@@H]4[C@@]5(C)C/C(=C/O)C(=O)C(C)(C)[C@@H]5CC[C@]43C)[C@@H]2C1,89%
17,CCN(CC)C(=S)SC(SC(=S)N(CC)CC)C(=O)c1nnn(-c2ccc([N+](=O)[O-])cc2)c1C,89.5%
18,CC(C)N1CN2C(=S)NC3C2N(C1)C(=S)N3C (stereo not given),101%
19,CCOC(=O)c1cnc2ccccc2c1Cl,70.4%
20,O=[N+]([O-])C1C(c2ccccc2)C12c1ccccc1-c1ccccc12 (stereo not given),-3.91% (active)
